# Reference: PubChem BioAssay (NCI)
# About 83,000 compounds went through this panel and 20% of them were active in at least one assay; those are over-represented in the sample as a whole.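 Step 1: grow cells in 96-well plates. Step 2: add test compound at a single concentration. Step 3: incubate 48 h. Step 4: record percent growth.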 Unmarked numbers belong to inactive results. Active and inactive are the calls of the source. How the source made its calls: active means growth percent below 10; inactive means the rest.
# Key:
# Test in all cases: NCI-60 one-dose screen, 48 h (100 = growth as untreated, 0 = no growth, -100 = all killed)
# Settings in all cases: 10 µM unless noted
# [1] = test system: SR leukemia
# [2] = test system: OVCAR-8 ovarian
# [3] = test system: OVCAR-5 ovarian
# [4] = test system: OVCAR-4 ovarian
# [5] = test system: SK-OV-3 ovarian
# [6] = test system: IGROV1 ovarian
# [7] = test system: OVCAR-3 ovarian
# [8] = test system: HS 578T breast
# [9] = test system: NCI/ADR-RES ovarian
# [10] = test system: RPMI-8226 leukemia
Compound,growth [1],growth [2],growth [3],growth [4],growth [5],growth [6],growth [7],growth [8],growth [9],growth [10]
CC(C)[C@@]12C[C@@H](OC(=O)[C@H]3CO3)[C@@](C)(O1)[C@@H]1CC[C@@H](C)[C@H]1[C@@H]2OC(=O)/C=C/c1ccccc1,69.4%,11.1%,100%,92%,76.5%,85.7%,87%,-23.9% (active),31.1%,
CCN(CC)CCNC(=O)n1cc(-c2ccncc2)c(-c2ccc(Cl)c(OC)c2)n1,80.7%,31%,98.8%,92.6%,75.5%,88.8%,101%,90.1%,83.5%,
CCC1N=C(N)N=C(N)N1c1ccc(Cl)cc1 (stereo unspecified),88.9%,74.4%,119%,103%,108%,66.6%,104%,97%,,
COc1cc(CN2CCC(N3CCCC3=O)c3ccccc32)cc(OC)c1OC (stereo unspecified),59.1%,84.2%,103%,41.3%,100%,90.5%,100%,88.3%,67.3%,
COc1cc2c(cc1OC)-c1cc(OC)c(OC)cc1C(CN(C)C)C2 (stereo unspecified),53.9% [100 µM],,86% [100 µM],-20.7% [100 µM] (active),6.96% [100 µM] (active),60.7% [100 µM],59.9% [100 µM],10.3% [100 µM],26.9% [100 µM],67.7% [100 µM]
CC(=O)Cc1ccccn1,108%,110%,110%,106%,119%,107%,105%,107%,108%,
Cc1cc(O)c2cc3c(O)c(O)ccc3cc2c1,101%,,81.5%,,109%,98.1%,133%,110%,109%,115%
CCN(CC)CCCCCCCCNc1c2ccc(Cl)cc2nc2ccc(OC)cc12,-63.6% (active),,,-49.8% (active),-29.1% (active),-9.45% (active),-38.3% (active),,-29.8% (active),-43.8% (active)
CCCCCCCCCCCCCCCC1=NC(C)(C)CN1C(C)C,-49.7% (active),-16.8% (active),56.2%,24.3%,-6.62% (active),-32.9% (active),-43.2% (active),-31.6% (active),-22% (active),
O=C(O)CSc1ccc(NCc2oc(CO)cc(=O)c2O)cc1,81.8%,102%,102%,103%,98.7%,105%,110%,90.9%,94.3%,
COc1ccc(-n2c(COc3ccc(F)cc3)n[nH]c2=S)cc1,120%,112%,110%,105%,109%,96.4%,103%,108%,103%,
CCn1c(=O)c(C(=O)NCCCO)c(O)c2ccccc21,105%,103%,116%,100%,115%,108%,155%,92.1%,111%,
CCN1C(=O)N(CC)C2C1NN=c1s/c(=C\c3ccc(Br)cc3)c(=O)n12 (stereo unspecified),14%,2.86% (active),35.1%,65.7%,16.1%,13.3%,3.78% (active),54%,5.64% (active),
Cc1cc(Nc2c3ccccc3nc3ccccc23)ccc1NS(C)(=O)=O,-6.9% (active),,27.5%,48.1%,43.5%,25.5%,46.6%,52.4%,57.7%,31.2%
COc1cc(-c2nn(C(=O)NCCN3CCN(C)CC3)cc2-c2ccncc2)ccc1Cl,77.5%,24.5%,84.6%,78%,55.1%,75%,97.2%,76.9%,82.4%,
O=[N+]([O-])c1ccc(N/N=C\c2ccc(O)cc2O)nc1,15.3%,25.4%,57.9%,40%,25.8%,28.7%,74.8%,90.8%,20.6%,
CCCCCCCCCCCCCC1=NC(C)(C)CN1C(C)C,-46.5% (active),-12.4% (active),39.7%,7.76% (active),-2.05% (active),-30.4% (active),-56.3% (active),-28.1% (active),-12.4% (active),
CCN(CC)CCNC(=O)C(F)(F)C(F)(F)C(F)(F)F,106%,114%,99.2%,112%,101%,138%,109%,96.7%,113%,
NC(=S)N1N=C(c2ccc(Cl)cc2)CC1c1cc2ccccc2[nH]c1=O (stereo unspecified),82.4%,111%,108%,100%,104%,101%,119%,112%,108%,
O=C(CSc1nc2c(n1Nc1ccccc1)-c1ccccc1SC2)Nc1nccs1,82.7%,97.3%,103%,102%,109%,91.4%,98.6%,93.5%,90.4%,
O=C1CCCN1C1CCN2CCCc3cccc1c32 (stereo unspecified),83.5%,103%,99.9%,105%,110%,98.5%,121%,112%,108%,
N/N=C(\C(=N\N)c1ccccc1)c1ccccc1,77.2%,104%,102%,77.3%,99.4%,96.8%,112%,108%,102%,
COc1cc(Cl)cc(-c2nn(C(=O)NCCN3CCOCC3)cc2-c2ccncc2)c1,29.8%,72.9%,99.5%,102%,48.7%,61.5%,20.3%,97%,60.9%,
Cn1cnc([N+](=O)[O-])c1S(=O)(=O)Oc1cccc2ccccc12,17.5%,73.3%,82.3%,81.3%,95.8%,36.9%,-73% (active),99.7%,57.6%,
Cc1cccc(/C=N/n2c(-c3ccc(Cl)cc3)nc3c(Br)cc(Br)cc3c2=O)c1,73.1%,32.5%,50.2%,-3.16% (active),39.5%,31.9%,38.2%,65.1%,30.5%,
CCCCn1cnc2c(SCc3ccc([N+](=O)[O-])cc3)nc(N)nc21,37.6%,90.9%,91.5%,76.3%,116%,90.3%,98.4%,107%,89.3%,
Cn1cnc([N+](=O)[O-])c1S(=O)(=O)Oc1ccccc1,56.1%,100%,103%,112%,101%,85.7%,1.83% (active),105%,92%,
C/C(=N\Nc1ccc([N+](=O)[O-])cn1)c1ccc(N)cc1,21.8%,109%,98.2%,100%,115%,93.5%,101%,109%,115%,
CCN1C(=O)N(CC)C2C1NN=c1s/c(=C\c3ccco3)c(=O)n12 (stereo unspecified),17%,27.8%,36.7%,63.3%,31.6%,36.9%,-12% (active),29.6%,9.31% (active),
CCOC(=O)C1C(=O)C=C(c2cc(OC)c(OC)c(OC)c2)CC1c1sc(N(C)Cc2ccccc2)nc1Cl (stereo unspecified),80.8%,82%,101%,86.8%,85.2%,95.6%,91.6%,55.9%,86.3%,
